From the OligoGym collection

These sequences were tested against DPM2 (assay: pooled miR-30 sensor sort-seq; sequence = guide strand). Conditions: shRNA.
Further: reference of the scale not given here.

| Sequence | sensor-assay potency score (higher = more potent) |
| --- | --- |
| TTGGTCTTCAGCATCACATAGG | -0.278 |
| TCCCACAAACAGGAGCAGCAGG | -1.71 |
| ATACTTGTGGATGACATGCTGA | -0.113 |
| TAGGTGAAGATGATCAGGCTAA | 0.29 |

What follows are sequences tested against DPP3 in the same assay as above. Conditions: shRNA.

| Sequence | sensor-assay potency score (higher = more potent) |
| --- | --- |
| TGAAGCTCTCTATATACTGGGC | -0.35 |
| TTGTCCTGGATCCAGAAGCGGG | -1.46 |
| TTCCTTACGCAGCAGCACCGTG | -1.18 |
| TTGTAGTTGCCCATGTTGGAGT | -1.16 |
| AAGTTGGGAACAAACTTGGTGT | -0.148 |
| TAGTTGGGGATGTTGATGCCGG | -0.85 |
| TCGTCCTGTACGAAGAGCTTGC | -0.841 |
| TGTTGGAGTAAACACCCGCGGC | -1.37 |
| TTGTCCTTCTCAAAGGTTGGGG | -0.0545 |
| AAGATCTCCAGCACTTGCGGGT | -0.379 |
| TCGACCTCTTTGAAGAGCCGGG | -0.473 |
| TTGGTGTCACCAAAGGACTTGT | -0.525 |
